In PubChem BioAssay (NCATS):
Values joined by “and” are separate entries in the source; they are usually repeats but may differ in a detail not shown here. Equal values may be shown once. Results filed as inconclusive are left out. A number with no mark means an inactive call. Active and inactive are the calls of the source. The call rests on the fitted dose curve; in most records, active means well fitted inhibition curve with a large enough effect; inconclusive means small, poorly fitted or top-dose-only effect; inactive means no such curve, though single readings can be large or run the other way.

target: Nuclear receptor ROR-gamma (Homo sapiens) (UniProt P51449); assay: qHTS assay for small molecule antagonists of the retinoid-related orphan receptor gamma (ROR-gamma) signaling pathway (AID 651802); conditions: ROR-gamma antagonist cell reporter assay; series mostly up to 92.2 µM; activity change, negative = inhibition: at the top concentration; further: nearly all actives have a fitted effect of over 60% in size
Description: National Center for Advancing Translational Sciences [NCATS]
NIH Chemical Genomics Center [NCGC]
National Institutes of Environmental Health Sciences [NIEHS]
National Toxicology Program [NTP]
Nuclear steroid hormone receptors are involved in many biological processes including inflammatory responses, cell proliferation, and apoptosis. Environmental factors or compounds disrupting these nuclear receptor pathways and gene expression may promote susceptibility to immunotoxicants and autoimmune diseases. One important group of these expression factors are the retinoid-related orphan receptors. To assess compounds that may interfere with the retinoid-related orphan receptor gamma (ROR-gamma) transcription factor, a cell-based luciferase assay was used.
The CHO cell-based assay utilizes a TET-inducible ROR expression factor and ROR response element-LUC reporter gene. Reporter activity was induced using doxycycline and measured after 16hr incubation. Luminescence was read using Viewlux (PerkinElmer), where a decrease in reporter activity would show a decrease in luminescence.
1,000 cells in 4 uL/well were dispensed into white wall/solid bottom 1536-well plates using a Multidrop Combi (Thermo Scientific) dispenser. Following transfer of 23 nL compound or DMSO vehicle by a pin tool, the plates were treated with 1 ul doxycycline to induce reporter gene activity. After 16hr incubation at 37C and 5% CO2, 5uL one-glo (promega) was added to each plate and following 30 min incubation at room temperature, luminescence was quantified on a ViewLux (PerkinElmer) plate reader.
On the % scale 0 is the no-effect control and ±100 the full control effect; potency means the concentration at half of the fitted maximal effect.

Sequence of Nuclear receptor ROR-gamma (Homo sapiens) (P51449 whole entry, looked up): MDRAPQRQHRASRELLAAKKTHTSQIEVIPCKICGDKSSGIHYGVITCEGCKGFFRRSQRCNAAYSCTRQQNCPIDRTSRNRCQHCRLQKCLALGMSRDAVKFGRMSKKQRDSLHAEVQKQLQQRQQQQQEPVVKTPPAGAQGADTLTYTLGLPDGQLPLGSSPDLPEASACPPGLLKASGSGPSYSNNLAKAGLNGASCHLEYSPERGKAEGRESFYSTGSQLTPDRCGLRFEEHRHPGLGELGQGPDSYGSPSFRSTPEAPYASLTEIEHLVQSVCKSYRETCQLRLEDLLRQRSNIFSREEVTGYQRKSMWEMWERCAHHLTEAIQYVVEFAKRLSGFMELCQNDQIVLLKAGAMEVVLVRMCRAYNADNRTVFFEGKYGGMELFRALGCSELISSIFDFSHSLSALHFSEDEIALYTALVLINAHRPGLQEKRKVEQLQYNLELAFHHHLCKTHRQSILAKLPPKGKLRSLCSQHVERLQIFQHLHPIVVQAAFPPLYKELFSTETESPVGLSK

| SMILES | activity change, negative = inhibition | Potency |
| --- | --- | --- |
| C#CCO | 12.8% |  |
| C=CC(=O)OCC(CO)(COC(=O)C=C)COC(=O)C=C |  | 4.22 µM (active) |
| Cc1cccc(C)c1 | -2.66% |  |
| O=C1C2(Cl)C3(Cl)C4(Cl)C(Cl)(Cl)C5(Cl)C3(Cl)C1(Cl)C5(Cl)C24Cl (configuration not stated) |  | 9.44 µM (active) and 10.6 µM (active) |
| O=Nc1ccc(Nc2ccccc2)cc1 |  | 7.5 µM (active) |
| ClC1=C(Cl)C(Cl)(Cl)C(Cl)=C1Cl |  | 13.3 µM (active) |
| Clc1ccc(C(c2ccc(Cl)cc2)C(Cl)Cl)cc1 |  | 37.6 µM (active) |
| c1ccc2cc3c(cc2c1)-c1cccc2cccc-3c12 | 17.2% |  |
| c1ccc2c(c1)ccc1ncccc12 | 44.6% |  |
| c1c[nH]cn1 | 6.45% |  |
| [O-][N+](=Nc1ccccc1)c1ccccc1 | 92.7% |  |
| CCCCCCCCn1sccc1=O |  | 11.9 µM (active) |
| Cc1c(N)cccc1N | 29.2% |  |
| N#CC(Cl)Cl |  | 33.5 µM (active) |
| O=NO |  | inactive |
| O=C1OC(=O)c2c(Br)c(Br)c(Br)c(Br)c21 | -14.9% |  |
| NC(N)=S | 33.3% |  |
| CCCCC(CC)COC(=O)CCCCC(=O)OCC(CC)CCCC (configuration not stated) | 25.8% |  |
| Cc1cc(C)c(N)cc1C | 35% |  |

| SMILES | activity change, negative = inhibition | Potency |
| --- | --- | --- |
| ClC1=C(Cl)C2(Cl)C3C(Cl)C(Cl)CC3C1(Cl)C2(Cl)Cl (configuration not stated) |  | 37.6 µM (active) |
| Oc1cc(Cl)cc(Cl)c1Cl |  | 18.8 µM (active) |
| OCC(CBr)(CBr)CBr | 6.58% |  |
| O=[N+]([O-])c1cc(C(F)(F)F)cc([N+](=O)[O-])c1Cl | -87.9% |  |
| Nc1ccccc1C(=O)OCCc1ccccc1 | 44.5% |  |
| [CH3][Hg][Cl] |  | 6.68 µM (active) |
| O=C(CCl)c1ccccc1 |  | 16.8 µM (active) |
| CN(C)CCCCCCN(C)C | 8.6% |  |
| FC(F)(F)c1ccc(Cl)cc1 | -1.84% |  |
| O=[N+]([O-])C(Br)Br |  | 18.8 µM (active) |
| CC(C)CC(C)Nc1ccc(Nc2ccccc2)cc1 (configuration not stated) |  | 37.6 µM (active) |
| CN(C)c1ccc(N=O)cc1 |  | 7.5 µM (active) |
| CC(CCl)OC(C)CCl (configuration not stated) | 44.3% |  |
| Cc1ccc(N)c([N+](=O)[O-])c1 | 59.3% |  |
| [Cd+2].[Cl-].[Cl-] |  | 3.35 µM (active) |
| CC(C)(C)C(=O)C1C(=O)c2ccccc2C1=O |  | 21.1 µM (active) |
| C(=NC1CCCCC1)=NC1CCCCC1 |  | 18.8 µM (active) |
| O=C(O)C1C(C(=O)O)C2(Cl)C(Cl)=C(Cl)C1(Cl)C2(Cl)Cl (configuration not stated) | 10.5% |  |
